Assay results as given in PubChem BioAssay (NCATS).
Records with an inconclusive call do not appear. Entries that show only a call come without a potency. Activity calls are given as the source filed them. Calls come from the whole dose curve; as a rule, active = well fitted inhibition curve with a large enough effect; inconclusive = small, poorly fitted or top-dose-only effect, or effect the other way; inactive = flat fitted curve, though single readings scatter.

biological target: ATP-dependent 6-phosphofructokinase (Trypanosoma brucei brucei) (UniProt O15648); assay: qHTS Assay to Find Inhibitors of T. brucei phosphofructokinase: hit validation (AID 492961);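 note: luminescence reports ADP formed as PFK phosphorylates fructose-6-phosphate with ATP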; settings: T. brucei PFK, ADP-Glo luminescence; series mostly up to 51.4 µM
Sequence (O15648 whole entry, looked up): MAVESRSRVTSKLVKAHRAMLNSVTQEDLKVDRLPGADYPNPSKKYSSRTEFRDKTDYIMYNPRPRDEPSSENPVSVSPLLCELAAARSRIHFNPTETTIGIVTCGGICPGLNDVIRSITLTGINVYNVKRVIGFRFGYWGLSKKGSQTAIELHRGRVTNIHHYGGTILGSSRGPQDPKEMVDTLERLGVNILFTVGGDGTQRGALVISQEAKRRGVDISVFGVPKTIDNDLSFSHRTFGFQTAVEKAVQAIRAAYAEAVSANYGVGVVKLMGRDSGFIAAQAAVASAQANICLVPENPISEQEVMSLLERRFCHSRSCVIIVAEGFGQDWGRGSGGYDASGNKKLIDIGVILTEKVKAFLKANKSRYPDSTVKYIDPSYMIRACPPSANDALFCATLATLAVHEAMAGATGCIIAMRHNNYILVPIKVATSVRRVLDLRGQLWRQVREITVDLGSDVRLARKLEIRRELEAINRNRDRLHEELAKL
Outline: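 Reaction: 0.1 M triethanolamine pH 8.0, 5 mM MgCl2, F6P 0.5 mM, ATP 0.1 mM, PFK 1.25 nM, 45 min RT. Read-out: ADP-Glo luminescence. Analysis: concentration-response fits, classed by r2 and efficacy.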

SMILES	Potency
CCC(O)c1ccccc1 (stereo not given)	inactive
N[C@H](CC(=O)O)C(=O)O	inactive
O=c1[nH]c(=O)n([C@H]2C[C@H](O)[C@@H](CO)O2)cc1/C=C/Br	inactive
CCOc1cc(-c2nccc3cc(OC)c(OC)cc23)cc(OCC)c1OCC	inactive
F[Si-2](F)(F)(F)(F)F	inactive
C=Cc1ccc(S(=O)(=O)O)cc1	inactive
O=C(O)Cc1cc(I)c(Oc2ccc(O)c(I)c2)c(I)c1	inactive
Nc1ncnc2c1ncn2CCOCP(=O)(O)O	inactive
c1ccc2c(c1)OCC(CN1CCCCC1)O2 (stereo not given)	inactive
CN(Cc1ccccc1)Cc1ccccc1	inactive
